# Results from PubChem BioAssay (NCATS).
# Values without a mark were called inactive. Records with an inconclusive call do not appear. Entries that show only a call come without a potency. Activity calls are given as the source filed them. Unless noted, calls follow the shape of the dose curve; as a rule, active = well fitted curve in the direction sought with a large enough effect; inconclusive = small, poorly fitted or top-dose-only effect, or another doubt; inactive = no such curve, though single readings can be large; an effect the other way counts as inactive or inconclusive.
# Assays:
# 7G8 = assay: qHTS profiling for inhibitors of Plasmodium falciparum proliferation (AID 504749); also: potency is read from the fitted curve at half-maximal effect; nearly all actives have a fitted effect of over 60% in size; conditions: P. falciparum in erythrocytes, SYBR Green DNA, 72 h; series mostly up to 28.7 µM
# Procedure, shortened: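 Fluorescence of SYBR Green-bound parasite DNA, read at 485/535 nm, served as the growth measure. Infected erythrocytes were cultured with compound 72 h; artemisinin (0.29 uM) and DMSO wells defined the normalization range.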
# [1] = NCATS anti-infectives library activity on HEK293 viability as a counter-qHTS vs the C. elegans viability qHTS (AID 1745854);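 also: HEK293 cells exposed to compounds for 24 hr before the viability read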
# Procedure, shortened: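 Compound titrations (final up to 41.7 uM) were incubated with HEK293 cells for 24 hr at 37C under 5% CO2. Viable cells were quantified with CellTiter-Glo after 10 min at ambient temperature.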
# [2] = NCATS anti-infectives library activity on the primary C. elegans qHTS viability assay (AID 1745855; calls by dose curve)
# Procedure, shortened: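 Titration-based screen in worms: eggs hatched overnight in M9, L1 larvae fed TOP10 capsules in S medium with compound, incubated 21 °C for 7 days; fluorescent objects gated by size and intensity at days 0, 3 and 7.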
# [3] = molecular target: alpha-glucosidase (Oryza sativa, rice) (UniProt Q653V4); assay: Counterscreen for Glucocerebrosidase Inhibitors: qHTS Assay for Rice alpha-Glucosidase at pH 5.0 (AID 997)
# Procedure, shortened: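 Endpoint fluorogenic assay at pH 5.0: compounds (0.7 nM to 77 uM) titrated against 4 nM rice enzyme and 400 uM 4-MU-alpha-glucoside for 20 min at room temperature; NaOH/glycine stop, read ex 365/em 440 nm, Hill-fitted AC50.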
# [4] = molecular target: Tumor susceptibility gene 101 protein (Homo sapiens) (UniProt Q99816); assay: qHTS Assay for Iinhibitors of HIV-1 Budding by Blocking the Interaction of PTAP/TSG101: Hit Validation (AID 651600); also: nearly all actives have a fitted effect of over 70% in size
# Tumor susceptibility gene 101 protein (Homo sapiens), sequence (Q99816 whole entry, looked up, the tested form may be a part): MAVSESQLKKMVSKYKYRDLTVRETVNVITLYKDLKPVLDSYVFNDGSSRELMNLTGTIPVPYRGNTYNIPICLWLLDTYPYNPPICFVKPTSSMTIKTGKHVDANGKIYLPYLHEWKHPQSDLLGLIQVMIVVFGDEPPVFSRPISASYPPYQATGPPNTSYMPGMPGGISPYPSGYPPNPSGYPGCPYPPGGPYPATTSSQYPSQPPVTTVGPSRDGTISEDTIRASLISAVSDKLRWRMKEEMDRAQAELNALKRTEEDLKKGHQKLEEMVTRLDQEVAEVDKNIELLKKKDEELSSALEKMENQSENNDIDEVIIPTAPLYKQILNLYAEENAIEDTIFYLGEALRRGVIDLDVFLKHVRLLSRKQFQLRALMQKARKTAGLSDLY
# Procedure, shortened: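 Compounds are added to the Tsg101 binding domain (10 uM final) in pH 7.5 HEPES buffer. FITC-PTAP peptide follows at 50 nM final. After 20 min at r.t., polarized FITC emission is measured.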
# [5] = Cell Viability qHTS for small molecule stabilizers of the endoplasmic reticulum resident proteome (AID 1508629); conditions: cell viability counter-screen, 100 nM thapsigargin for final 4 h;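 also: human SH-SY5Y neuroblastoma cells carrying the GLuc-SERCaMP reporter; compound exposure about 46 h in total before the viability read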
# [6] = Primary qHTS for inhibitors of SARS-S pseudo-typed particle cell entry (AID 1479145; calls by dose curve; also: nearly all actives have a fitted effect of over 45% in size)
# [7] = qHTS Assay for Identifying Gametocytocidal Compounds (AID 743244);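 also: actives lower the fluorescent signal which means gametocytes are killed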; conditions: P. falciparum 3D7 stage III-V gametocytes, alamarBlue, 72 h; max response: stronger effect = lower value
# Procedure, shortened: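 Using 20,000 stage III–V 3D7 gametocytes per well, compounds were incubated 72 h under 37 °C/5% CO2. Viability was then assessed by 24 h alamarBlue reduction, measured fluorometrically at 525/598 nm.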
# [8] = Primary qHTS for inhibitors of MERS-S pseudo-typed particle cell entry (AID 1479149; calls by dose curve; also: nearly all actives have a fitted effect of over 60% in size)
# [9] = molecular target: Glutathione peroxidase 1 (Homo sapiens) (UniProt P07203); assay: Primary qHTS Assay for Inhibitors of Recombinant Selenoprotein Glutathione Peroxidase 1 (GPX1) (AID 1845191); also: nearly all actives have a fitted effect of over 65% in size
# Glutathione peroxidase 1 (Homo sapiens), sequence (P07203 whole entry, looked up): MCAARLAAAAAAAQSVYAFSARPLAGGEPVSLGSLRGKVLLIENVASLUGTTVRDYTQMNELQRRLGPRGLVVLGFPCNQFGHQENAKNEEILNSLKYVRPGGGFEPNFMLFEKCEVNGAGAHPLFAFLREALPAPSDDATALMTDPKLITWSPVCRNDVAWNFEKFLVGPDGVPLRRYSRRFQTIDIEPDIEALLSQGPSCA
# Procedure, shortened: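 GPX1 10 nM, GR 100 nM, GSH 1 mM, NADPH 0.5 mM, CHP 0.5 mM (final). 30-min cpd preincubation, RT. Ex340/Em450 read t=0, t=15 min.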
# [10] = molecular target: Phospholipid hydroperoxide glutathione peroxidase GPX4 (Homo sapiens) (UniProt P36969); assay: Primary qHTS Assay for Inhibitors of Recombinant Selenoprotein Glutathione Peroxidase 4 (GPX4) (AID 1845192); also: nearly all actives have a fitted effect of over 65% in size
# Phospholipid hydroperoxide glutathione peroxidase GPX4 (Homo sapiens), sequence (P36969 whole entry, looked up): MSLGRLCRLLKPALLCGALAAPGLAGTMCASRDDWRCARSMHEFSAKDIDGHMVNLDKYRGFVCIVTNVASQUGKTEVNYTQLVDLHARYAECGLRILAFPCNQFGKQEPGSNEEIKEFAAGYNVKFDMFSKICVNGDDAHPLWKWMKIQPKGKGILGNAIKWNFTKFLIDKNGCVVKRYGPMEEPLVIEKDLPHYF
# Procedure, shortened: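 qHTS, GR-coupled: GPX4 200 nM + cpd 30 min RT → GSH 1 mM, NADPH 0.5 mM, GR 100 nM → CHP 0.5 mM start; fluor 340/450 at t0 and t15 min; no-enzyme wells as control.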
# [11] = molecular target: Lysosomal acid glucosylceramidase (Homo sapiens) (UniProt P04062); assay: Glucocerebrosidase-p2 (AID 348; in the data active = potency below about 10 µM; also: potency is read from the fitted curve at half-maximal effect); conditions: purified GBA, blue fluorogenic substrate, 40 min
# Lysosomal acid glucosylceramidase (Homo sapiens), sequence (P04062 whole entry, looked up): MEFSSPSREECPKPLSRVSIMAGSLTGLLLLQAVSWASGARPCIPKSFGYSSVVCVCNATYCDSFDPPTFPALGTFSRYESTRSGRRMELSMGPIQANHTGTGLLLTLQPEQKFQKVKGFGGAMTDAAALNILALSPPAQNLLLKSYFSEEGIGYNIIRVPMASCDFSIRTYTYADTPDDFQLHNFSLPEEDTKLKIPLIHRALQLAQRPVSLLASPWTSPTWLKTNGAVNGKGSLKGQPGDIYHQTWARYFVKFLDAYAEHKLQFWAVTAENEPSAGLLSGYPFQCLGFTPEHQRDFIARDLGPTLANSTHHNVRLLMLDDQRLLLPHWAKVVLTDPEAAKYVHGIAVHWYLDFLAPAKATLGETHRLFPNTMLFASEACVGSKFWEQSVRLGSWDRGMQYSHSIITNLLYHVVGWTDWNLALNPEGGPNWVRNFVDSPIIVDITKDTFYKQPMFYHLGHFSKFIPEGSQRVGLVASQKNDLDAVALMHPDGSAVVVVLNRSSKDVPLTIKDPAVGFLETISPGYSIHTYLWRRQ
# Procedure, shortened: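 Normal human glucocerebrosidase (0.2 nM) with blue fluorogenic substrate (80 uM final) in citrate/phosphate pH 5.9 with 10mM sodium taurocholate, 0.01% tween-20; 40 min RT, NaOH/glycine stop; fluorescence Ex 365/Em 440; AC50 from a titration from 0.6 nM upwards.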
compound,measurement,setting,value
CC(C)[C@@]1(NC(=O)[C@H]2CC3c4cccc5[nH]cc(c45)C[C@H]3N(C)C2)O[C@@]2(O)C3CCCN3C(=O)[C@@H](Cc3ccccc3)N2C1=O (some centres not stated),Potency,7G8,0.199 µM (active)
CCC(=O)CCCCC[C@@H]1NC(=O)[C@H]2CCCCN2C(=O)[C@H]([C@@H](C)CC)NC(=O)[C@H](Cc2cn(OC)c3ccccc23)NC1=O,Potency,[1],inactive
same,Potency,[2],inactive
C[C@H](N)Cc1c[nH]c2ccc(OCc3cccs3)cc12,outcome,[3],inactive
CC(C)C[C@H]1C(=O)N2CCCC2[C@]2(O)O[C@](NC(=O)[C@@H]3C=C4c5cccc6[nH]cc(c56)CC4N(C)C3)(C(C)C)C(=O)N12 (some centres not stated),outcome,[4],inactive
C=CCN1C[C@H](C)N([C@H](c2ccc(C(=O)N(CC)CC)cc2)c2cccc(O)c2)C[C@H]1C,max response,[5],8.89%
CCc1ccc(Cc2ccc3c(c2)[C@]2(OC3)O[C@H](CO)[C@@H](O)[C@H](O)[C@H]2O)cc1,Potency,[6],inactive
Cc1nnc2n1-c1sc(Br)cc1C(c1ccccc1Cl)=NC2,max response,[7],6.14%
same,Potency,[8],inactive
same,Potency,[9],inactive
same,Potency,[10],inactive
O=C1C2CCN(CC2)C1(CO)CO,Potency,[11],> 11.4 µM
